Each molecule was assayed against Solute carrier family 2, facilitated glucose transporter member 1 (Homo sapiens) (UniProt P11166) (assay: ST_JUDE_LEISH: Cytotoxicity at 2uM final concentration against transgenic Leishmania Mexicana promastigotes LmGLUT1 that are glucose transport deficient and complemented with the human glucose transporter GLUT1. Activity is measured by DNA content using SYBR green in vitro).
Type: functional

Solute carrier family 2, facilitated glucose transporter member 1 (Homo sapiens), sequence (P11166 whole entry): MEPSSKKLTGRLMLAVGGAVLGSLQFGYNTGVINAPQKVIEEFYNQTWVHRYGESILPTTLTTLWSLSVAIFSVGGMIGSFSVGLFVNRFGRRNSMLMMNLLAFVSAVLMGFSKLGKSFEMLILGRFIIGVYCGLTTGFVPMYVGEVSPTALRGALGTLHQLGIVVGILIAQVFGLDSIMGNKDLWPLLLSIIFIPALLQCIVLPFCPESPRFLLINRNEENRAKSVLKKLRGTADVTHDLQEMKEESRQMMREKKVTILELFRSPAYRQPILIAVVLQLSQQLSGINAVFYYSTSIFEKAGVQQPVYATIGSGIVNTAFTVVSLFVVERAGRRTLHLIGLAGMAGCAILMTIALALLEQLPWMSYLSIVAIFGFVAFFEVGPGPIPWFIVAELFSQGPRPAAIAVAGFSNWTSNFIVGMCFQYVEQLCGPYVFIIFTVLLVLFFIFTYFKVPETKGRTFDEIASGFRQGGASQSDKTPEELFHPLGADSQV

SMILES | inhibition
O=C(/C=C/c1ccc(Cl)c(Cl)c1)NCCCCCN1CCC(n2c(=O)[nH]c3ccccc32)CC1 | 8.14%
CCc1ccc(N2C(=O)C3C(Cc4ccc(OC(C)(C)C)cc4)NC4(C(=O)N(Cc5ccccc5)c5ccc(F)cc54)C3C2=O)cc1 (stereo unspecified) | 0.6%
Cc1nc(-c2nc(NCc3ccccn3)ncc2-c2ccsc2)sc1C | 6.64%
COc1cccc(O)c1CN1CCC2(CCCN(Cc3ccc(F)cc3)C2)C1 (stereo unspecified) | 1.04%
O=C(Nc1ccc(OC2CCN(Cc3ccsc3)C2)c(Cl)c1)c1ccc(F)cc1 (stereo unspecified) | 0.29%
Nc1ncc(-c2ccccc2)cc1-c1cccc2ncccc12 | 7.53%
CCN(CCN(C)C)Cc1ccc(-c2ccc(NS(=O)(=O)c3cccc(Cl)c3)cc2)cc1 | 7.37%
Fc1ccc(OC2CN(c3nccc(NCc4ccccc4Cl)n3)C2)cc1 | 3.81%
CCCCNCc1ccc(-c2nc(CN(CCCN3CCN(C)CC3)C(=O)Nc3cccc(Cl)c3)cs2)cc1 | 5.24%
COc1cc(F)c2ncc(Cl)c(CCN3CCC(NCc4ccc5c(c4)NC(=O)CO5)CC3)c2c1 | 7.29%
CCN1CCN(c2cc(C)c3cc(NC(=O)c4ccc(Br)o4)ccc3n2)CC1 | 6.38%
COc1cc(CN2CCC(NC(=O)[C@H](Cc3ccccc3)NC(=O)Nc3ccc(Oc4ccccc4)cc3)C2)ccc1O (stereo partly specified) | 0.58%
O=C(NC(NC(=S)Nc1ccc([N+](=O)[O-])cc1)C(Cl)(Cl)Cl)c1cccc(Cl)c1 (stereo unspecified) | -0.29%
CC(C)CNCc1ccc(-c2ccc(CN(CCCN3CCN(C)CC3)C(=O)CCC3CCCC3)cc2)cc1 | 55.1%
O=C(Nc1ccc(-c2cccc(-c3nc4ccccc4[nH]3)c2)cc1)Nc1ccc(Cl)c(Cl)c1 | -0.46%
Cc1cc(NCc2ccc(F)cc2)nc2cc(O)ccc12 | 2.81%
Nc1ncc(OC2CCCCC2)c(N)n1 | -1.08%
CC(=O)N1N=C(c2ccc(Cl)cc2)Sc2c1nc(-c1ccccc1)n2C(C)=O | 2.66%
Cc1cc(N2CCOCC2)nc(Nc2ccc(NC(=O)Nc3ccc(F)cc3)cc2)n1 | -0.56%
Cc1cc2c(cc1Cl)N(C(=O)Nc1cc(F)cc(-c3cncnc3)c1)CC2 | 9.04%
COc1ccc(CNC2CCN(c3ccc(NC(=O)c4cccc(Cl)c4)cc3)CC2)cc1OC | 2.25%
CCOc1ccc2c(N/N=C/c3cccc([N+](=O)[O-])c3)cc(C)nc2c1 | 5.98%
CC1(C)N=C(N)N=C(N)N1CCc1ccccc1 | 11.6%
COc1ccc(Cl)cc1N1CCN(CCCNC(=O)c2ccc(-c3nc4cc(Cl)c(F)cc4[nH]3)s2)CC1 | 6.45%
CCc1cn2c3c(cc(C(=O)N[C@@H](Cc4cc(F)cc(F)c4)[C@H](O)CNC4CC4)cc13)N(C)S(=O)(=O)CC2 | 3.44%
CCNc1cc(C(=O)N[C@@H](Cc2ccccc2)[C@H](O)CNC(CC)c2cccc(Cl)c2)cc(N2CCCC2=O)c1 (stereo partly specified) | 3.51%
